# Active and inactive are the calls of the source. Rule for the calls: active = hit-call score of the fitted dose curve at least 0.9, where 1 is the maximum; inactive = score below 0.9.
# How the values were obtained:
# [1] = ATG_E_Box_CIS: Attagene CIS-FACTORIAL HepG2 Assay for human Enhancer Box (E-box) (AID 2282936); conditions: HepG2 E-box cis-reporter transcription, actives raise or lower the signal
# Summary of the method: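 Endogenous transcription factor activity was sensed in human HepG2 liver cells through transfected cis-promoter reporter units. After 24 h of dosing, total RNA was reverse-transcribed and reporter cDNA resolved by capillary electrophoresis.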
# [2] = ATG_M_61_CIS: Attagene CIS-FACTORIAL HepG2 Assay for M61 Transcription Factor (Internal Marker) (AID 2282937); conditions: HepG2 Attagene CIS-FACTORIAL M61 internal marker reporter; actives raise or lower the signal
# Summary of the method: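 Human liver HepG2, transient MRTU transfection (cis promoter elements), 24 h compound. Total RNA → oligo(dT) RT → PCR → FAM label → HpaI → CE. Internal background marker; bidirectional fitting, DMSO = baseline.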
# [3] = ATG_EGR_CIS: Attagene CIS-FACTORIAL HepG2 Assay for human Early Growth Response 1 (EGR1) (AID 2282938); conditions: HepG2 Attagene CIS-FACTORIAL EGR reporter mRNA; actives raise or lower the signal
# Summary of the method: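 Transient transfection of human HepG2 with multiple cis-regulated reporter units, chemical exposure 24 h, total RNA isolated. Reverse transcription, PCR, fluorescent labelling and capillary electrophoresis quantify reporter transcripts; activity fitted bidirectionally against DMSO.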
# [4] = ATG_M_19_CIS: Attagene CIS-FACTORIAL HepG2 Assay for M19 Transcription Factor (Internal Marker) (AID 2282939); conditions: HepG2 Attagene CIS-FACTORIAL M19 internal marker reporter; actives raise or lower the signal
# Summary of the method: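 Readout: fluorescent reporter-transcript fragments by capillary electrophoresis after RT-PCR. Human HepG2 liver cells carried transfected MRTU constructs reporting endogenous transcription-factor activity; exposure 24 h. Gain or loss of signal fitted relative to DMSO.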
# [5] = ATG_Ets_CIS: Attagene CIS-FACTORIAL HepG2 Assay for human Erythroblast Transformation Specific (ETS) (AID 2282941); conditions: HepG2 ETS cis-reporter transcription, actives raise or lower the signal
# Summary of the method: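 Multiplexed reporter transcript profiling: HepG2, 24 h treatment, total RNA to cDNA, PCR, 6-FAM labelling, HpaI cut, capillary electrophoresis. Gain- or loss-of-signal fitted against DMSO.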
# [6] = ATG_FoxO_CIS: Attagene CIS-FACTORIAL HepG2 Assay for human Forkhead box O (FoxO) (AID 2282943); conditions: HepG2 Attagene cis-reporter, FoxO element, mRNA; actives raise or lower the signal
# Summary of the method: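 24 h chemical exposure, HepG2 with transient cis-MRTU transfection. RNA extraction, oligo(dT) RT, reporter-specific PCR, primer-extension labelling, HpaI digestion, CE fragment analysis; bidirectional fit, DMSO baseline.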
# [7] = ATG_GLI_CIS: Attagene CIS-FACTORIAL HepG2 Assay for human Zinc Finger Protein GLI1 (AID 2282945); conditions: HepG2, Attagene cis-factorial reporter mRNA, GLI element; actives raise or lower the signal
# Summary of the method: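 HepG2 cells transiently transfected with cis-promoter multiplexed reporter units report endogenous transcription factor activity. After 24 h chemical exposure, reporter mRNA was quantified by RT-PCR, 6-FAM labelling, HpaI digestion and capillary electrophoresis, with bidirectional fitting against DMSO.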
# [8] = biological target: Bile acid receptor (Homo sapiens) (UniProt Q96RI1); test: ATG_IR1_CIS: Attagene CIS-FACTORIAL HepG2 Assay for human Nuclear Receptor Subfamily 1 Group H Member 4 (NR1H4), IR1 submotif (AID 2282946); conditions: IR1 reporter transcription, actives raise or lower the signal
# Chain of Bile acid receptor (Homo sapiens) (Q96RI1 whole entry, looked up): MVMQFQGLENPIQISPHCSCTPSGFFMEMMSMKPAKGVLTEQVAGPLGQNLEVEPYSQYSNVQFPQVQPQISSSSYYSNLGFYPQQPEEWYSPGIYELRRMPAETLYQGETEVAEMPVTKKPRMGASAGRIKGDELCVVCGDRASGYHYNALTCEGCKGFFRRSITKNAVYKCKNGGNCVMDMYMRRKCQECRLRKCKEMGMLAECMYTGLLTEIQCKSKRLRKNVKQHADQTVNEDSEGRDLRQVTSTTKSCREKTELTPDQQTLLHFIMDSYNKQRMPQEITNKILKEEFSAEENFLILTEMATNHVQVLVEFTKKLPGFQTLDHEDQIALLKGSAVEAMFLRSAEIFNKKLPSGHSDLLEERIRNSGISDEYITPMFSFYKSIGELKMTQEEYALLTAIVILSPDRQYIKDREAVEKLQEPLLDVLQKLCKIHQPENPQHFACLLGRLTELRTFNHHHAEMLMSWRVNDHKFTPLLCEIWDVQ
# Summary of the method: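 Readout: reporter transcript levels by RT-PCR with fluorescent capillary electrophoresis, from HepG2 cells transiently transfected with multiplexed cis-regulated reporters and dosed 24 h. Gain- or loss-of-signal fitted versus DMSO negative control.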
# [9] = ATG_GRE_CIS: Attagene CIS-FACTORIAL HepG2 Assay for human Glucocorticoid Response Elements (GRE) (AID 2282947); conditions: HepG2 GRE cis-reporter, Attagene multiplex mRNA; actives raise or lower the signal
# Summary of the method: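 Cells (HepG2) bearing transfected cis-promoter reporter transcription units were treated with chemical for 24 hours. Reporter mRNA was measured via RT-PCR with capillary electrophoresis, and activity was fitted in both directions relative to DMSO.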
# [10] = ATG_ISRE_CIS: Attagene CIS-FACTORIAL HepG2 Assay for human Interferon Regulatory Factor 1 (IRF1) binding to an Interferon-Stimulated Response Element (ISRE) (AID 2282948); conditions: HepG2 ISRE cis-reporter (Attagene), mRNA transcription readout; actives raise or lower the signal
# Summary of the method: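 Signal reflects induction or loss of ISRE-linked reporter mRNA in transiently transfected HepG2 cells after a 24 h treatment, detected by fluorescent RT-PCR fragments on capillary electrophoresis and normalised to DMSO.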
# [11] = ATG_M_32_CIS: Attagene CIS-FACTORIAL HepG2 Assay for M32 Transcription Factor (Internal Marker) (AID 2282949); conditions: HepG2 Attagene cis-factorial M32 reporter, mRNA; actives raise or lower the signal;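 note: background control marker of the multiplexed CIS panel rather than a real target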
# Summary of the method: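 HepG2 human liver cells transiently transfected with cis-promoter-driven multiple reporter transcription units, dosed 24 h. Reporter mRNA quantified by RT-PCR, FAM-labelled primer extension, HpaI digest and capillary electrophoresis; bidirectional fit versus DMSO baseline.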
# [12] = ATG_M_06_CIS: Attagene CIS-FACTORIAL HepG2 Assay for M06 Transcription Factor (Internal Marker) (AID 2282950); conditions: HepG2 Attagene CIS-FACTORIAL M06 internal marker reporter; actives raise or lower the signal
# Summary of the method: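 Terse: HepG2, transient MRTU transfection (FuGene 6), 24 h dosing; total RNA, oligo(dT) RT, PCR, FAM label, HpaI cut, capillary electrophoresis; bidirectional fit vs DMSO baseline; background-control endpoint.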
# [13] = biological target: Hypoxia-inducible factor 1-alpha (Homo sapiens) (UniProt Q16665); test: ATG_HIF1a_CIS: Attagene CIS-FACTORIAL HepG2 Assay for human Hypoxia Inducible Factor 1 (HIF1A) (AID 2282951); conditions: HepG2 Attagene cis-factorial HIF1a reporter transcription; actives raise or lower the signal
# Chain of Hypoxia-inducible factor 1-alpha (Homo sapiens) (Q16665 whole entry, looked up, the tested form may be a part): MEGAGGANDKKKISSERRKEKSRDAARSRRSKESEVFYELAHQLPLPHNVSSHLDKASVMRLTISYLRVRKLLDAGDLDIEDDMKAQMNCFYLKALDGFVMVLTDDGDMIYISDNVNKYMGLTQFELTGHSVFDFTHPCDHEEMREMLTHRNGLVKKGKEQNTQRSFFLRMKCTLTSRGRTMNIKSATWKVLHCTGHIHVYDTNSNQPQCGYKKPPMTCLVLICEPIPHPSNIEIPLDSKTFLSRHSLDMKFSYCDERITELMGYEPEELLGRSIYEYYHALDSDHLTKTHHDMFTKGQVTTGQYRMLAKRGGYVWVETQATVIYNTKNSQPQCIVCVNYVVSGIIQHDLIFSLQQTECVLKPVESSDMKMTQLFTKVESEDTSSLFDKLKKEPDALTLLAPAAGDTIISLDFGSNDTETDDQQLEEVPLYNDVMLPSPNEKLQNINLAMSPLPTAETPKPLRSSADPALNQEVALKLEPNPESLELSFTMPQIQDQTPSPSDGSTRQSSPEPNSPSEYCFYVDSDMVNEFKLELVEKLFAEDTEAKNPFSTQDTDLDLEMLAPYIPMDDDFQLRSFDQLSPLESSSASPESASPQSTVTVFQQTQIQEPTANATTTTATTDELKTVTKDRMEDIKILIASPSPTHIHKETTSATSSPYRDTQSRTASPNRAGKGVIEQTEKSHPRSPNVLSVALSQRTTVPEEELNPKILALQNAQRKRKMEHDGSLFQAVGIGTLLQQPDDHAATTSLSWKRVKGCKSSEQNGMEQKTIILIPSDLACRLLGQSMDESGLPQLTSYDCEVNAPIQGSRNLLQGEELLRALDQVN
# Summary of the method: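 Transient MRTU transfection of human HepG2 liver cells, 24 h compound treatment, then total RNA isolation, oligo(dT) reverse transcription, PCR amplification, fluorescent labelling and capillary electrophoresis of reporter fragments. Gain or loss relative to DMSO.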
# [14] = biological target: Hepatocyte nuclear factor 6 (Homo sapiens) (UniProt Q9UBC0); test: ATG_HNF6_CIS: Attagene CIS-FACTORIAL HepG2 Assay for human Hepatocyte Nuclear Factor 6 (HNF6) (AID 2282952); conditions: HepG2 Attagene cis-factorial HNF6 reporter transcription; actives raise or lower the signal
# Chain of Hepatocyte nuclear factor 6 (Homo sapiens) (Q9UBC0 whole entry, looked up, the tested form may be a part): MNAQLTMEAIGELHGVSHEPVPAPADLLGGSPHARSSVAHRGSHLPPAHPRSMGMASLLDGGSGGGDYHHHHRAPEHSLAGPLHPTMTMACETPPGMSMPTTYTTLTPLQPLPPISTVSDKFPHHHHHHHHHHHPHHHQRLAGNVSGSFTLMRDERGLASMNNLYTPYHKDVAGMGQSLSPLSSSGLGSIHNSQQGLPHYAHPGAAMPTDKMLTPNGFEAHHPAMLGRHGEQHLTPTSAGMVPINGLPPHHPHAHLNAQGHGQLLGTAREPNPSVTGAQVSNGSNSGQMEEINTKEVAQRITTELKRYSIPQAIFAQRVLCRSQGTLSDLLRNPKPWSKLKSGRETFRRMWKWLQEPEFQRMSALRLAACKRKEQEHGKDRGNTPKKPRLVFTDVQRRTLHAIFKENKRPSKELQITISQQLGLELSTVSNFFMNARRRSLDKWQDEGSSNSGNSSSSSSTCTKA
# Summary of the method: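 First, HepG2 cells were transfected with the multiplexed cis reporter library and dosed with chemical for 24 h. Next, RNA was reverse-transcribed, PCR-amplified and fluorescently labelled. Finally, HpaI-digested fragments were read by capillary electrophoresis.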
# [15] = ATG_MRE_CIS: Attagene CIS-FACTORIAL HepG2 Assay for human Metal Responsive Element (MRE) (AID 2282954); conditions: HepG2 MRE cis-reporter transcription, Attagene multiplex; actives raise or lower the signal
# Summary of the method: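 Cells were transfected with cis-promoter reporter transcription units, then dosed for 24 h. RNA was reverse-transcribed, amplified, fluorescently labelled and resolved by capillary electrophoresis, and activity was fitted in both directions relative to DMSO.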
# [16] = ATG_PBREM_CIS: Attagene CIS-FACTORIAL HepG2 Assay for human Phenobarbital-responsive Enhancer Module (PBREM) (AID 2282955); conditions: HepG2 PBREM cis-reporter, Attagene multiplexed transcription; actives raise or lower the signal
# Summary of the method: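 Endogenous transcription factors in human liver HepG2 cells drive a PBREM cis-element reporter, whose transcript level after 24 h treatment is quantified by RT-PCR with capillary electrophoresis; activity fitted in both directions against DMSO.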
# [17] = biological target: Hepatocyte nuclear factor 3-beta (Homo sapiens) (UniProt Q9Y261); test: ATG_FoxA2_CIS: Attagene CIS-FACTORIAL HepG2 Assay for human Forkhead box A2 (FOXA2) (AID 2282942); conditions: HepG2 cis-reporter transcription factor activity, 24 h; actives raise or lower the signal
# Chain of Hepatocyte nuclear factor 3-beta (Homo sapiens) (Q9Y261 whole entry, looked up): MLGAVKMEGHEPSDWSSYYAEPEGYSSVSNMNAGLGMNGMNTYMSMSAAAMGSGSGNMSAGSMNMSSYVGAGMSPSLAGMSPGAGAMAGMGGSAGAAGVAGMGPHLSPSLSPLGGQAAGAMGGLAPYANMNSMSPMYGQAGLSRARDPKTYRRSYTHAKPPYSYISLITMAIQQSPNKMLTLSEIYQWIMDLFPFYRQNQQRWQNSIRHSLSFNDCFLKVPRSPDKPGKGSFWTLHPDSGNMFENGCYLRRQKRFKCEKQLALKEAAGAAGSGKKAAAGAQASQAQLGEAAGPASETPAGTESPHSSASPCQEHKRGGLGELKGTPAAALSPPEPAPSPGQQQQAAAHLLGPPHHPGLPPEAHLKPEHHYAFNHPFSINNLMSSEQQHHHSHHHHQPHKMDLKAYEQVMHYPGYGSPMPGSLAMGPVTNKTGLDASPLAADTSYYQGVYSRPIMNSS
# Summary of the method: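 Transient MRTU transfection of HepG2 liver cells; 24 h treatment; total RNA → oligo(dT) RT → PCR → FAM primer extension → HpaI cut → CE. Bidirectional fit vs DMSO.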
# [18] = ATG_GATA_CIS: Attagene CIS-FACTORIAL HepG2 Assay for human GATA Binding Protein (AID 2282944); conditions: HepG2 GATA cis-element reporter, Attagene multiplex mRNA; actives raise or lower the signal
# Summary of the method: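 Read-out: fluorescent reporter mRNA fragments resolved by capillary electrophoresis after RT-PCR. Human liver HepG2 cells carried transiently transfected cis-regulated reporter constructs; chemicals incubated 24 h; gain or loss of signal fitted relative to DMSO.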
# [19] = biological target: Heat shock factor protein 1 (Homo sapiens) (UniProt Q00613); test: ATG_HSE_CIS: Attagene CIS-FACTORIAL HepG2 Assay for human Heat Shock Transcription Factor 1 (HSE) (AID 2282953); conditions: HepG2 HSE cis-reporter, Attagene RNA transcription; actives raise or lower the signal
# Chain of Heat shock factor protein 1 (Homo sapiens) (Q00613 whole entry, looked up, the tested form may be a part): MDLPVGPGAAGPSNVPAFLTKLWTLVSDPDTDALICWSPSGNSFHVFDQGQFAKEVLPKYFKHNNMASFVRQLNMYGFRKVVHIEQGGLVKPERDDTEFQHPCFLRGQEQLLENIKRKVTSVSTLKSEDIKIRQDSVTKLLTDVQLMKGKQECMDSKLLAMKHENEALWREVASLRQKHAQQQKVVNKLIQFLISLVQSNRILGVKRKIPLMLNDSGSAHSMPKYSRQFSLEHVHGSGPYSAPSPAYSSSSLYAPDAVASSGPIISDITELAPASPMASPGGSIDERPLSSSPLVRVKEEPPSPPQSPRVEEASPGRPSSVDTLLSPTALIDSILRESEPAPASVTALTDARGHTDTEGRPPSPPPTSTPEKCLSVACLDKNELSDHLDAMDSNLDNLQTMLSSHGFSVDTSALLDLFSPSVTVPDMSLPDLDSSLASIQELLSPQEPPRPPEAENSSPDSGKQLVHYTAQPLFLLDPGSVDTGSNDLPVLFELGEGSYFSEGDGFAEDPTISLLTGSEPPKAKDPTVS
# Summary of the method: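 Read-out: fluorescence of reporter-specific RT-PCR fragments separated by capillary electrophoresis. HepG2 carrying transfected cis-element reporter units; 24 h dosing; activity fitted in both directions relative to DMSO baseline.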
structure (smiles),measurement,setting,value
ClC(c1ccccc1)(c1ccccc1)c1ccccc1,outcome,[1],inactive
same,outcome,[2],inactive
same,outcome,[3],inactive
same,outcome,[4],inactive
same,outcome,[5],inactive
same,outcome,[6],inactive
same,outcome,[7],inactive
same,outcome,[8],inactive
same,outcome,[9],inactive
same,outcome,[10],inactive
same,outcome,[11],inactive
same,outcome,[12],inactive
same,outcome,[13],inactive
same,outcome,[14],inactive
same,outcome,[15],inactive
same,outcome,[16],inactive
Clc1ccc(C(c2ccccc2Cl)C(Cl)Cl)cc1 (stereo not given),outcome,[1],inactive
same,outcome,[2],inactive
same,outcome,[3],inactive
same,AC50,[4],100 µM (active)
same,outcome,[17],inactive
same,AC50,[6],69.8 µM (active)
same,outcome,[18],inactive
same,AC50,[7],53.7 µM (active)
same,AC50,[8],43.8 µM (active)
same,outcome,[9],inactive
same,AC50,[10],60.9 µM (active)
same,outcome,[11],inactive
same,outcome,[12],inactive
same,outcome,[14],inactive
same,outcome,[19],inactive
same,AC50,[15],171 µM (active)
same,outcome,[16],inactive
CC(C)CCCCCCCCCCCCCCC(=O)O,outcome,[1],inactive
same,outcome,[2],inactive
same,outcome,[3],inactive
same,outcome,[4],inactive
same,outcome,[5],inactive
same,outcome,[17],inactive
same,outcome,[18],inactive
same,outcome,[7],inactive
same,outcome,[9],inactive
same,outcome,[10],inactive
same,outcome,[11],inactive
same,outcome,[12],inactive
same,outcome,[13],inactive
same,outcome,[14],inactive
same,outcome,[19],inactive
same,outcome,[15],inactive
same,outcome,[16],inactive
CCOc1ccc(NC(=O)CC(C)O)cc1 (stereo not given),outcome,[1],inactive
same,outcome,[2],inactive
same,outcome,[3],inactive
same,outcome,[4],inactive
same,outcome,[5],inactive
same,outcome,[6],inactive
same,outcome,[18],inactive
same,outcome,[7],inactive
same,outcome,[8],inactive
same,outcome,[10],inactive
same,outcome,[11],inactive
same,outcome,[12],inactive
same,outcome,[14],inactive
same,outcome,[15],inactive
CC(=O)Nc1ccc(C(=O)CCl)cc1,AC50,[1],20.6 µM (active)
same,outcome,[2],inactive
same,outcome,[3],inactive
same,outcome,[4],inactive
same,outcome,[17],inactive
same,outcome,[6],inactive
same,outcome,[18],inactive
same,outcome,[7],inactive
same,AC50,[8],33.4 µM (active)
same,outcome,[9],inactive
same,AC50,[10],6.86 µM (active)
same,outcome,[11],inactive
same,outcome,[12],inactive
same,outcome,[13],inactive
same,outcome,[14],inactive
same,outcome,[19],inactive
same,AC50,[15],16.1 µM (active)
CC1=C(Br)C(=O)C(Br)=C/C1=C(/c1ccccc1S(=O)(=O)O)c1cc(Br)c(O)c(Br)c1C,outcome,[1],inactive
same,outcome,[2],inactive
same,outcome,[3],inactive
same,outcome,[4],inactive
same,outcome,[5],inactive
same,outcome,[6],inactive
same,outcome,[18],inactive
same,outcome,[7],inactive
same,outcome,[8],inactive
same,outcome,[9],inactive
same,outcome,[10],inactive
same,outcome,[11],inactive
same,outcome,[12],inactive
same,outcome,[13],inactive
same,outcome,[19],inactive
same,outcome,[15],inactive
same,outcome,[16],inactive
CCCCCCC(CO)CCCC (stereo not given),outcome,[1],inactive
same,outcome,[2],inactive
same,outcome,[3],inactive
same,outcome,[4],inactive
same,outcome,[5],inactive
same,outcome,[6],inactive
same,outcome,[18],inactive
same,outcome,[7],inactive
same,outcome,[9],inactive
same,outcome,[10],inactive
same,outcome,[11],inactive
same,outcome,[12],inactive
same,outcome,[13],inactive
same,outcome,[14],inactive
same,outcome,[15],inactive
same,outcome,[16],inactive
CCCCCCC(O)CCCCCCCCCCC(=O)O (stereo not given),outcome,[1],inactive
same,outcome,[2],inactive
same,outcome,[3],inactive
same,outcome,[4],inactive
same,outcome,[5],inactive
same,outcome,[17],inactive
same,outcome,[7],inactive
same,outcome,[8],inactive
same,outcome,[9],inactive
same,outcome,[10],inactive
same,outcome,[11],inactive
same,outcome,[12],inactive
same,outcome,[14],inactive
same,outcome,[19],inactive
same,outcome,[15],inactive
same,outcome,[16],inactive
C[N+](C)(C)CCCCCC[N+](C)(C)C,outcome,[1],inactive
same,outcome,[2],inactive
same,outcome,[3],inactive
same,outcome,[4],inactive
same,outcome,[5],inactive
same,outcome,[6],inactive
same,outcome,[18],inactive
same,outcome,[7],inactive
same,outcome,[8],inactive
same,outcome,[10],inactive
same,outcome,[11],inactive
same,outcome,[12],inactive
same,outcome,[14],inactive
same,outcome,[15],inactive
same,outcome,[16],inactive
